ELG1 DNA repair: blocks ELG1-dependent DNA repair in HEK293T cells; AID 504467; HEK293T ELG1-luciferase reporter, luminescence, 16 h; DNA damage induced by 5-fluorouridine; Potency, µM (titrated, usually from 46.1 µM), for inactives: at the highest dose activity change, negative = inhibition, usual class: inhibitors; 330,000 tested, 2.3% active; further: on the % scale 0 is the no-effect control and ±100 the full control effect; nearly all actives have a fitted effect of over 55% in size
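Quantitative HTS, concentration-response format. 2,000 cells/well co-treated with 5-fluorouridine and compound, 16 hr in 5% CO2 at 37 °C; ONE-Glo luminescence read after 30 min.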
Nrf2 block: blocks Nrf2 signaling; A549 ARE-Fluc reporter, luciferase luminescence, 18-24 h; 360,000 tested, 2.1% active; Potency, µM (top dose mostly 46 µM), inactives show at the top dose activity change, negative = inhibition, hits mostly inhibitors; further: on the % scale 0 is the no-effect control and ±100 the full control effect; nearly all actives have a fitted effect of over 60% in size
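Nrf2 function is reported as luminescence of an ARE-controlled luciferase in A549 cells. Compounds were tested at several concentrations, and a CellTiter-Fluor read on the same wells flagged cytotoxicity.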
Nrf2 ARE act: Nrf2 pathway activation. AREc32 ARE-luciferase reporter (MCF7-derived line), luminescence, 24 h. Potency, µM (highest dose often 46.1 µM), for the others: top-dose activation, hits mostly activators. 410,000 tested, 0.31% active; further: % of control where 0% means no effect; nearly all actives have a fitted effect of over 65% in size
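AREc32_Fluc, 1000 cells/well, OPTI-MEM + 5% FBS, o/n 37 deg C 5% CO2; 23 nL cpd by pin tool, 24 hr; Steady-Glo 30 min RT, luminescence.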
A549 tox-1: A549 cytotoxicity, counter-screen for Nrf2 inhibitors. A549 ARE-Fluc cells, CellTiter-Fluor viability, 18-24 h. Potency, µM (doses to about 46 µM), for the others: at the top dose activity change, negative = cytotoxicity, usual class: inhibitors. 390,000 tested, 0.16% active; further: on the % scale 0 is the no-effect control and ±100 the full control effect
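A549 ARE-Fluc cells in 5% FBS OPTI-MEM, 5000 cells/well, rested 2 h then exposed to compounds in concentration-response for 18-24 h at 37 °C. Viability by CellTiter-Fluor fluorescence (Ex 405/Em 525) after 30 min; luciferase luminescence (BugLite, 15 min, RT) read afterwards.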
FLuc counter 3: counter-screen for Nrf2 inhibitors: firefly luciferase enzyme inhibition | shares compounds with Nrf2 block | purified firefly luciferase, luminescence inhibition | Potency, µM (highest dose often 57.5 µM), for the others: at the top dose activity change, negative = inhibition, most hits filed as inhibitors | 1,400 tested, 4% active; further: on the % scale 0 is the no-effect control and ±100 the full control effect; nearly all actives have a fitted effect of over 65% in size
Target sequence (P08659 whole entry, looked up): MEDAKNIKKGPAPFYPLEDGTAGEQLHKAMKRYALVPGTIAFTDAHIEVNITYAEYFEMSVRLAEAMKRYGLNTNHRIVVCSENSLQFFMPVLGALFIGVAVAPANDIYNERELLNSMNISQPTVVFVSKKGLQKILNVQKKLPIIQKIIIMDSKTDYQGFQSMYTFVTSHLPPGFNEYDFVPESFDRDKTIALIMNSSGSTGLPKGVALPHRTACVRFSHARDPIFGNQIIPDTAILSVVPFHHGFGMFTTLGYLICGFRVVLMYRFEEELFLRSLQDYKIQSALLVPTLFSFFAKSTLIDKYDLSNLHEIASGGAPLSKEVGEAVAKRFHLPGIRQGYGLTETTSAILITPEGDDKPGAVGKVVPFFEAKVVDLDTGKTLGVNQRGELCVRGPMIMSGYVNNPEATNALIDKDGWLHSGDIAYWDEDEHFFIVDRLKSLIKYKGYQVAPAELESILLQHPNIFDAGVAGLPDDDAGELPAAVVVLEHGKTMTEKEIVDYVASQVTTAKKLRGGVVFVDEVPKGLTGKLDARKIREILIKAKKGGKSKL
A549 tox-2: toxic to A549 ARE-Fluc cells in Nrf2 counterscreen; shares compounds with Nrf2 block; Potency, µM (highest dose often 46.1 µM), for the others: at the top dose activity change, negative = cytotoxicity, usual class: inhibitors; 1,400 tested, 2% active; A549 ARE-Fluc cells, cytotoxicity counterscreen;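 further: cells exposed to compounds for 18 to 24 hours; on the % scale 0 is the no-effect control and ±100 the full control effect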
Nrf2 ARE inh: reduces Nrf2 ARE reporter signal in A549 cells; shares compounds with Nrf2 block; A549 ARE-firefly luciferase reporter, luminescence; Potency, µM (highest dose often 46.1 µM), inactives show top-dose activity change, negative = inhibition, most hits filed as inhibitors; 1,400 tested, 74% active; further: on the % scale 0 is the no-effect control and ±100 the full control effect; nearly all actives have a fitted effect of over 65% in size
Numbers without * were called inactive. A selection: hits, their analogues and other compounds. The true share with any hit is near 3.7%. The call rests on the fitted dose curve; in most records, active means well fitted curve in the direction sought with a large enough effect; inconclusive means small, poorly fitted or top-dose-only effect, or another doubt; inactive means no such curve, though single readings can be large; an effect the other way counts as inactive or inconclusive. Potency means the concentration at half of the fitted maximal effect.

Screening NC(=S)n1[nH]c(-c2ccc([N+](=O)[O-])cc2)c(N=Nc2ccccc2[N+](=O)[O-])c1=O returned ELG1 DNA repair inconclusive, Nrf2 block 13%, Nrf2 ARE act 11% and A549 tox-1 6%.
For O=C(Nc1ccc(Br)cc1)c1cccc(S(=O)(=O)Nc2cnc3ccccc3c2)c1 the results were ELG1 DNA repair inconclusive, Nrf2 block 2.9µM*, Nrf2 ARE act 10%, A549 tox-1 inconclusive, FLuc counter 3 inconclusive, A549 tox-2 -14% and Nrf2 ARE inh 18µM*.
`O=C(Nc1ccc(F)cc1)c1ccc(Cn2nc(N3CCN(c4ccccc4)CC3)ccc2=O)o1` gave Nrf2 block 8.2µM*, Nrf2 ARE act -1%, A549 tox-1 inconclusive, FLuc counter 3 -13%, A549 tox-2 -28% and Nrf2 ARE inh 2.6µM*.
CN1CCN(S(=O)(=O)c2cccc(C(=O)N(C)CC(=O)Nc3ccc(F)c(F)c3F)c2)CC1 was read as ELG1 DNA repair -2%, Nrf2 block 16%, Nrf2 ARE act 0% and A549 tox-1 -1%.
`CCNC(=S)N(CCc1ccc(OC)c(OC)c1)Cc1cc2cc(OC)ccc2[nH]c1=O` gave ELG1 DNA repair inconclusive, Nrf2 block -4%, Nrf2 ARE act 4% and A549 tox-1 -3%.
Screening NC(=O)c1ccc(O)c2ncccc12 returned Nrf2 block 2% and A549 tox-1 -1%.
Screening CCCn1nnnc1NCc1ccccc1C returned ELG1 DNA repair -4%, Nrf2 block 11%, Nrf2 ARE act 0% and A549 tox-1 0%.
Screening COc1ccc(C(=O)Nc2cccc(-c3ccc4nncn4n3)c2)cc1OC returned ELG1 DNA repair -6%, Nrf2 block -16%, Nrf2 ARE act 3% and A549 tox-1 -3%.
Screening CCn1c(SCC(=O)Nc2cccc(OC)c2)nc2ccccc2c1=O returned ELG1 DNA repair 23µM*, Nrf2 block 8.2µM*, Nrf2 ARE act 6%, A549 tox-1 -10%, FLuc counter 3 -4%, A549 tox-2 0% and Nrf2 ARE inh 38%.
Screening COc1cccc(CN2CCN(c3nc4nonc4nc3N3CCCCC3)CC2=O)c1 returned ELG1 DNA repair 9%, Nrf2 block 5%, Nrf2 ARE act -1% and A549 tox-1 0%.
For CN(CC(=O)Nc1ccc(OC(F)(F)F)cc1)C(=O)c1ccc(N2CCCC2=O)cc1 the results were ELG1 DNA repair inconclusive, Nrf2 block 2.9µM*, Nrf2 ARE act 0%, A549 tox-1 -6%, FLuc counter 3 2%, A549 tox-2 1% and Nrf2 ARE inh 5.2µM*.
For Cc1ccc(Cl)cc1N1CCN(C(=O)c2cc3c(=O)n(C)c4ccccc4c3n2C)CC1 the results were ELG1 DNA repair inconclusive, Nrf2 block 4.1µM*, Nrf2 ARE act 0%, A549 tox-1 -18%, FLuc counter 3 4%, A549 tox-2 -22% and Nrf2 ARE inh 6.5µM*.
Screening CCOc1cc(C(=O)NCc2ccccc2)ccc1OCC(=O)N1CCOCC1 returned ELG1 DNA repair 21%, Nrf2 block 0%, Nrf2 ARE act -1% and A549 tox-1 10%.
For O=C(N/N=C/c1sc(N2CCOCC2)nc1-c1ccccc1)c1cccc(S(=O)(=O)N2CCCC2)c1 the results were ELG1 DNA repair 5.2µM*, Nrf2 block 2.6µM*, Nrf2 ARE act 3%, A549 tox-1 inconclusive, FLuc counter 3 2%, A549 tox-2 -17% and Nrf2 ARE inh 23µM*.
For CC(=O)Nc1ccc(S(=O)(=O)NCCSCc2ccc(Cl)cc2Cl)cc1 the results were ELG1 DNA repair inconclusive, Nrf2 block 9.2µM*, Nrf2 ARE act -1%, A549 tox-1 -4%, FLuc counter 3 2%, A549 tox-2 -4% and Nrf2 ARE inh 10µM*.
For CCN(CC)c1ccc2cc(-c3nc4sc5c(c4c(=O)[nH]3)CCC(C(C)(C)C)C5)c(=O)oc2c1 (configuration not stated) the results were Nrf2 block 10%, Nrf2 ARE act 0% and A549 tox-1 12%.
For CSC1=C(C#N)C(c2ccccc2Cl)C2=C(N1)c1ccccc1C2=O (configuration not stated) the results were ELG1 DNA repair 3%, Nrf2 block -18%, Nrf2 ARE act 2% and A549 tox-1 0%.
Screening Cc1sc2ncnc(NCCc3ccc(S(N)(=O)=O)cc3)c2c1C returned ELG1 DNA repair 18µM*, Nrf2 block 2.3µM*, Nrf2 ARE act 7%, A549 tox-1 -20%, FLuc counter 3 0%, A549 tox-2 -11% and Nrf2 ARE inh 6.5µM*.
`COc1ccc(CN(C)C(=O)/C=C/c2ccc(S(=O)(=O)N3CCCCCC3)cc2)cc1` gave ELG1 DNA repair inconclusive, Nrf2 block 9.2µM*, Nrf2 ARE act 2%, A549 tox-1 -15%, FLuc counter 3 -12%, A549 tox-2 -18% and Nrf2 ARE inh inconclusive.
`Nc1nncn1C(=O)c1ccc(Cl)cc1Cl` gave ELG1 DNA repair 3%, Nrf2 block 1.6µM*, Nrf2 ARE act -2%, A549 tox-1 -1%, FLuc counter 3 -10% and A549 tox-2 -20%.
Screening CCOc1ccc(S(=O)(=O)N2CCN(S(=O)(=O)c3ccc(C(C)=O)cc3)CC2)cc1 returned ELG1 DNA repair inconclusive, Nrf2 block 6%, Nrf2 ARE act 0% and A549 tox-1 4%.
For Cn1c(N)c(C(=O)CSc2nn(-c3ccccc3)c(=S)s2)c(=O)n(C)c1=O the results were ELG1 DNA repair inconclusive, Nrf2 block 7.3µM*, Nrf2 ARE act 0%, A549 tox-1 -16%, FLuc counter 3 -10%, A549 tox-2 -12% and Nrf2 ARE inh 9.2µM*.
For CCOc1ccc2c(c1)C(=NNC(=O)c1ccncc1)c1cc(OCC)ccc1-2 the results were ELG1 DNA repair inconclusive, Nrf2 block 5.8µM*, Nrf2 ARE act 3%, A549 tox-1 -18%, FLuc counter 3 inconclusive, A549 tox-2 inconclusive and Nrf2 ARE inh 5.2µM*.
COc1ccccc1C1CC(c2ccc(Br)cc2)=NN1C(=O)c1cccnc1 (configuration not stated) was read as ELG1 DNA repair inconclusive, Nrf2 block inconclusive, Nrf2 ARE act 6% and A549 tox-1 -7%.
